PLK1 PBD block: PLK1 (human) polo-box domain binding inhibition. P53350. Plk1 PBD binding of FITC phosphopeptide, fluorescence polarization. Potency, µM, for the others: max response, negative = inhibition, hits mostly inhibitors. 2.8% of 360,000 active; also: series mostly up to about 57 µM; nearly all actives have a fitted effect of over 65% in size
VDR inh: inhibitors of human vitamin D receptor; 0.93% of 400,000 active; AID 504847; Potency, µM, inactives show max response, negative = inhibition, hits mostly inhibitors; P11473; VDR-SRC2-3 peptide fluorescence polarization, 2 h
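After 23 nl compound addition and a short centrifugation, plates sat for 2 hours at ambient temperature; polarization of fluorescence then indicated loss of VDR binding to peptide SRC2-3.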
TrxR1 substrate: substrates of rat thioredoxin reductase 1; 0.01% of 390,000 active; AID 588456; O89049; purified TrxR1 substrate turnover, NADPH consumption readout; Potency, µM (highest dose often 114 µM), without a hit: at the top dose activity change, negative = substrate turnover; also: nearly all actives have a fitted effect of over 50% in size
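Rat TrxR1, dispensed at 90 nM, was prereduced with 400 uM NADPH (final) for 5 min at ~22 deg C, then incubated with compound 15 min before 400 uM selenite. A first-read NADPH fluorescence drop versus no-compound background flagged substrates.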
Sfp PPTase inh: blocks B. subtilis Sfp PPTase activity | Q9F4F7 | Biochemical Sfp PPTase activity, qHTS | Potency, µM, for inactives: largest response in the series, negative = inhibition, hits mostly inhibitors | 3.5% of 310,000 active;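 also: the enzyme is Sfp with the accession as filed and its product quenches rhodamine fluorescence; 0% = enzyme reaction without inhibitor and -100% = no enzyme wells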
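Sfp 15 nM + cpd, 15 min RT; start w/ rhodamine-CoA 5 uM, BHQ-2-YbbR 12.5 uM (final); 50 mM Hepes pH 7.6, 10 mM MgCl2, 0.01% NP-40, 0.01% BSA; read 525/598 nm at 0 and 30 min.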
rTrxR1 inhibitor: rat TrxR1 inhibition; recombinant rTrxR1, NADPH fluorescence consumption, selenite substrate; Potency, µM (top dose mostly 114 µM), for inactives: at the highest dose activity change, negative = inhibition, usual class: inhibitors; 1% of 390,000 active; also: nearly all actives have a fitted effect of over 65% in size
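Rat TrxR1 (90 nM in the dispensed reagent) was pre-reduced with 400 uM NADPH for 5 min at room temperature, then incubated with compound for 15 min. After 400 uM selenite was added, NADPH fluorescence (Ex 340/Em 450 nm) was followed for 8 min.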
mIDH1 inhibitor: blocks human mutant IDH1 R132H enzyme | O75874 | IDH1-R132H enzyme, NADPH consumption, diaphorase/resazurin fluorescence | Potency, µM (highest dose often 76.6 µM), without a hit: top-dose activity change, negative = inhibition, usual class: inhibitors | 0.093% of 390,000 active | AID 602179; also: nearly all actives have a fitted effect of over 65% in size
Target sequence (O75874 whole entry R132H, stated change not applied): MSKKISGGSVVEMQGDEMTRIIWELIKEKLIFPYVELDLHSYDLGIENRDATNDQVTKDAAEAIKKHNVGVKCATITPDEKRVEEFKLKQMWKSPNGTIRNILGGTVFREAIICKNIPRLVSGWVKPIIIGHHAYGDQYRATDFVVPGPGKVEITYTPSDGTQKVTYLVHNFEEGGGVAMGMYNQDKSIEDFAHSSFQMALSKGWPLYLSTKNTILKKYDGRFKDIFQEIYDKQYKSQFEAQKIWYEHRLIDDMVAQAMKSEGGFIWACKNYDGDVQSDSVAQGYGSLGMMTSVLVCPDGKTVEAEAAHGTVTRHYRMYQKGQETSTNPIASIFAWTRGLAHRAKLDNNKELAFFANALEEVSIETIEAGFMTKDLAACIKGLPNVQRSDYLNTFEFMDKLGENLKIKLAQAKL
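IDH1-R132H (0.5 ug/mL dispensed) in pH 7.5 Tris buffer was preincubated 30 min with compound, then given a substrate mix of 0.016 mM NADPH and 2 mM alpha-KG for 80 min at room temperature; remaining NADPH was read by diaphorase/resazurin fluorescence.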
Starred values were filed as active, the others as inactive; ! = not active in a repeat; [ ] = dose if it differs, or a comment. Most compounds without a hit are left out; they make up all but 5.2% or so of the library. Calls follow the shape of the dose curve; as a rule, active = well fitted curve in the direction sought with a large enough effect; inconclusive = small, poorly fitted or top-dose-only effect, or another doubt; inactive = no such curve, though single readings can be large; an effect the other way counts as inactive or inconclusive. Unless noted, % is scaled to controls: 0 for no effect and ±100 for the full control effect; potency is read from the fitted curve at half-maximal effect.

Screening COc1ccc(/C=C\C(=O)CC(O)(c2ccccc2)C(F)(F)F)cc1 (stereo not drawn) returned PLK1 PBD block -9.4%, VDR inh 50.1µM*, TrxR1 substrate -1.7%, Sfp PPTase inh -16.1%, rTrxR1 inhibitor -10.1% and mIDH1 inhibitor 4.3%.
Screening COc1cc(CNCCO)cc(Cl)c1OCc1ccc(Cl)cc1Cl returned PLK1 PBD block -0.6%, VDR inh 14.9%, TrxR1 substrate -1.7%[57.1 µM], Sfp PPTase inh 20µM*, rTrxR1 inhibitor 8.6%[57.1 µM] and mIDH1 inhibitor 5.3%.
`CCn1c(=N)c(C(=O)NCC2CCCO2)cc2c(=O)n3cc(C)ccc3nc21` (stereo not drawn) gave VDR inh -0.3%, TrxR1 substrate inactive, rTrxR1 inhibitor -112.0% and mIDH1 inhibitor 14.9%.
O=[N+]([O-])c1ccc(N2CCN(C(=S)c3cccc([N+](=O)[O-])c3)CC2)cc1 was read as PLK1 PBD block 2.38µM*, VDR inh inconclusive, TrxR1 substrate -9.9%, Sfp PPTase inh 5.62µM*, rTrxR1 inhibitor -17.6% and mIDH1 inhibitor -6.0%.
For Cc1cnc(C=NNC(N)=S)c2cccc(N)c12 the results were PLK1 PBD block 23.8µM*, VDR inh inconclusive, TrxR1 substrate -14.5%[57.1 µM], rTrxR1 inhibitor -11.7%[11.4 µM] and mIDH1 inhibitor 17.8%.
COc1cccc(C2=NN(C(=O)c3ccco3)C(c3ccco3)C2)c1 (stereo not drawn) was read as PLK1 PBD block -11.1%, VDR inh -24.3%, TrxR1 substrate 5.1%, Sfp PPTase inh 50.1µM*, rTrxR1 inhibitor inconclusive and mIDH1 inhibitor 15.8%.
CCCCC1=CC2=C(c3ccco3)C(=O)C(C)(OC(=O)c3ccc(OC)cc3)C(=O)C2=CN1Cc1ccccc1 (stereo not drawn) was read as PLK1 PBD block -27.0%, VDR inh inconclusive, TrxR1 substrate -5.4%, Sfp PPTase inh 44.7µM*!, rTrxR1 inhibitor 44.7µM* and mIDH1 inhibitor 2.7%[38.3 µM].
`CC1CN(CCCCOc2ccc(Cl)c3ccccc23)CC(C)O1` (stereo not drawn) gave PLK1 PBD block 7.5%, VDR inh -12.5%, TrxR1 substrate 4.7%, Sfp PPTase inh 79.4µM*, rTrxR1 inhibitor 2.5% and mIDH1 inhibitor 11.5%.
CC/C=C\C/C=C\C/C=C\CCCCCCCC(=O)O was read as PLK1 PBD block inconclusive, VDR inh 22.4µM*!, TrxR1 substrate 3.2%, Sfp PPTase inh 79.4µM*!, rTrxR1 inhibitor inconclusive and mIDH1 inhibitor 10.7%.
For CO/N=C(\C)CCN1CCc2nc(-c3ccccc3)c(-c3ccccc3)cc2C1 the results were Sfp PPTase inh 2.5%.
Screening CC1(OC(=O)c2cnc3ccccc3n2)C(=O)C=C2C=C3CCCN3C=C2C1=O (stereo not drawn) returned Sfp PPTase inh -6.3%.
`O=C(CC[C@H]1O[C@@H](n2cnc3c(NC(=O)c4ccccc4)ncnc32)[C@H](O)[C@@H]1O)NCc1cccc2ccccc12` gave PLK1 PBD block 3.4%.
Screening CN(Cc1nc2ccccc2c(=O)[nH]1)C(=O)c1cccc(NC(=O)c2cccs2)c1 returned PLK1 PBD block -11.7%, VDR inh -14.3%, TrxR1 substrate -5.6%, rTrxR1 inhibitor 6.6% and mIDH1 inhibitor -5.0%.
`COc1ccccc1NS(=O)(=O)c1cc(C(=O)N2CCCC2)ccc1F` gave PLK1 PBD block -3.5%, VDR inh -4.1%, TrxR1 substrate 8.0%[57.1 µM], rTrxR1 inhibitor -7.2% and mIDH1 inhibitor 3.8%.
`O=C(CSc1ccc(Cl)cc1)Nn1cnnc1` gave PLK1 PBD block 10.6µM*, VDR inh 70.8µM*, TrxR1 substrate 2.7%, Sfp PPTase inh -1.0%, rTrxR1 inhibitor 48.5% and mIDH1 inhibitor 3.4%.
Screening COc1ccc(-c2nc(CS(=O)(=O)CC(=O)NC3CCCCC3C)c(C)o2)cc1 (stereo not drawn) returned PLK1 PBD block 23.8µM*, VDR inh inconclusive, TrxR1 substrate 5.9%, Sfp PPTase inh 21.8%, rTrxR1 inhibitor -24.4% and mIDH1 inhibitor 0.0%.
`CC(=O)[C@@H]1[C@@H](C(=O)c2ccc(C)cc2)[C@]2(C(=O)Nc3ccccc32)[C@H]2C=Cc3cc(F)ccc3N12` gave PLK1 PBD block -7.9%, VDR inh -8.4%, TrxR1 substrate -18.2%, Sfp PPTase inh 3.98µM*, rTrxR1 inhibitor inconclusive and mIDH1 inhibitor 3.6%.
`COc1cc(NC(=O)CN(C)Cc2cccc(F)c2)c(C)cc1[N+](=O)[O-]` gave PLK1 PBD block 26.7µM*, VDR inh inconclusive, TrxR1 substrate -7.8%, Sfp PPTase inh 3.6%, rTrxR1 inhibitor -16.9% and mIDH1 inhibitor 2.1%.
Screening Cc1cc(NC(=O)CSc2nc3cc(Cl)ccc3o2)no1 returned PLK1 PBD block 3.4%, VDR inh -14.3%, TrxR1 substrate -0.5%, Sfp PPTase inh -35.8%, rTrxR1 inhibitor 7.6% and mIDH1 inhibitor 6.1%.
Screening CCCCCC1CCNCC1 returned TrxR1 substrate 11.4% and rTrxR1 inhibitor 13.2%.
COc1ccc(-n2cnnc2SCC(=O)Nc2cc(S(=O)(=O)N3CCCCC3)ccc2C)cc1 was read as PLK1 PBD block 1.0%, VDR inh -4.6%, TrxR1 substrate 1.2%, Sfp PPTase inh 6.0%, rTrxR1 inhibitor 20.8% and mIDH1 inhibitor -10.5%.
`O=C(CC12CC3CC(CC(C3)C1)C2)N/N=C/c1ccncc1` gave PLK1 PBD block 26.7µM*, VDR inh inconclusive, TrxR1 substrate -2.3%, Sfp PPTase inh 9.3%, rTrxR1 inhibitor -14.8% and mIDH1 inhibitor -3.9%.
For CCCCc1ccc(NC(=O)COC(=O)c2ccccc2OCC(=O)Nc2ccc(Br)cc2)cc1 the results were TrxR1 substrate -0.7% and rTrxR1 inhibitor 22.9%.
For CC(=O)C1=C(c2ccccc2)NC(=O)NC1c1ccc(O)c(O)c1 (stereo not drawn) the results were PLK1 PBD block -3.3%, VDR inh -7.3%, TrxR1 substrate 1.9%[57.1 µM], Sfp PPTase inh 44.7µM*, rTrxR1 inhibitor -27.1%[57.1 µM] and mIDH1 inhibitor 0.0%.
Screening Cc1ccc(-n2nc3c(c2NC(=O)C(C)(C)C)CSC3)c(C)c1 returned PLK1 PBD block -4.3%, VDR inh -10.9%, TrxR1 substrate 4.0%[57.1 µM], Sfp PPTase inh 70.8µM*, rTrxR1 inhibitor 16.2%[57.1 µM] and mIDH1 inhibitor 1.5%.
Cc1ccc(-c2nc3ccccc3nc2NN)cc1 was read as PLK1 PBD block -24.2%, VDR inh -12.1%, TrxR1 substrate 4.3%, Sfp PPTase inh 14.1µM*, rTrxR1 inhibitor 0.3% and mIDH1 inhibitor -2.1%.
For COCCCNC(=S)NNC(=O)c1cc(C2CC2)nc2ccccc12 the results were PLK1 PBD block -10.6%, VDR inh 4.1%, TrxR1 substrate -6.9%, Sfp PPTase inh 18.9%, rTrxR1 inhibitor -21.4% and mIDH1 inhibitor 0.0%.
